Source: PubChem BioAssay AID1053 (University of Pittsburgh Molecular Library Screening Center, 2008)
Values joined by “and” are separate entries in the source; they are usually repeats but may differ in a detail not shown here. Equal entries are not always repeated.

Each molecule was assayed against Serine/threonine-protein kinase PLK1 (Homo sapiens) (UniProt P53350) (assay: Plk1 polo box domain binding inhibitors, SAR follow-up, biochemical, fluorescence polarization, purchased analogs (AID 1053)). Conditions: Plk1 PBD fluorescence polarization peptide binding; at 20 µM; hits give high values; call rule not given here.
Sequence of Serine/threonine-protein kinase PLK1 (Homo sapiens) (P53350 whole entry, looked up, the tested form may be a part): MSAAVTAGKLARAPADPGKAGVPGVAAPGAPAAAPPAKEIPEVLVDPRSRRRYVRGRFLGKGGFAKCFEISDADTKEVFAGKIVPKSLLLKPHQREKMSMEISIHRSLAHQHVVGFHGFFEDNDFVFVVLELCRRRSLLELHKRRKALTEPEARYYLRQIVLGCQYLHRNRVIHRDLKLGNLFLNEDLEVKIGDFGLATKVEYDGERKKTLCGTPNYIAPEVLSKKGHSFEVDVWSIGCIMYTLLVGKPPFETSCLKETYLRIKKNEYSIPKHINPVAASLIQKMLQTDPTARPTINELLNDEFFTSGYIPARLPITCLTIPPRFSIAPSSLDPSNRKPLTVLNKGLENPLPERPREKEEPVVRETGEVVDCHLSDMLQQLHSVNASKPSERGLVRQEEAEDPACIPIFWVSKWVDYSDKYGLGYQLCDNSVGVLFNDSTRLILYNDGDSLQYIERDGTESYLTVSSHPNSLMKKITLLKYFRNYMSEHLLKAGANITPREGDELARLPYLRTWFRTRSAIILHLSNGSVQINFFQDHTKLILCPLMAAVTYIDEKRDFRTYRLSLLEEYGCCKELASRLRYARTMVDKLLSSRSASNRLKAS

inhibition, inactive:
CC(=O)N(CN1C(=O)c2ccccc2C1=O)c1ccc(Cl)c(Cl)c1 -88.3%, COC(=O)c1ccc(N(/N=C2\Sc3ccccc3C2=O)C(C)=O)cc1 -20.9%, CCOC(=O)c1ccc(NC(=O)C2C3CCC(C3)C2C(=O)O)cc1 (configuration not stated) -61.5%, CC(=O)N(/N=C1\Sc2ccccc2C1=O)c1cc(C)ccc1C 33%, CC(=O)N(/N=C1\Sc2ccccc2C1=O)c1ccccc1Cl -48.1%, CC(=O)N(CN1C(=O)c2ccccc2C1=O)c1ccccc1C -32.5% and -28.6%, CCn1nc(-c2ccccc2Br)nc2c(=O)n(C)c(=O)nc1-2 34.5%, CC(=O)N(/N=C1\Sc2ccccc2C1=O)c1cccc(Br)c1 20.2%, CCc1ccc(-c2nc3c(=O)n(C)c(=O)nc-3n(CC)n2)cc1 5.6% and 4.47%, CCOC(=O)c1ccc(NC(=O)C2OCCc3ccccc32)cc1 (configuration not stated) -101%, CCOC(=O)c1ccc(NC(=O)c2ccc3nc(N)sc3c2)cc1 -36.9%, CCOC(=O)c1ccc(NC(=O)c2ccc(NC(=O)CC)cc2)cc1 -9.03%, CCOC(=O)c1ccc(NC(=O)C2Cc3ccccc3C(=O)O2)cc1 (configuration not stated) -59.4%, CN(C)c1ccc(-c2nnc3c(n2)c(=O)n(C)c(=O)n3C)cc1 -22%, CCOC(=O)c1ccc(NC(=O)c2ccc(Cl)c(Cl)c2)cc1 6.96%, CCOC(=O)c1ccc(NC(=O)c2cc(C)cc(C)c2)cc1 -13.8%, Cn1nc(-c2ccc(C(F)(F)F)cc2)nc2c(=O)n(C)c(=O)nc1-2 13.6% and 30.2%, CCCCCCC(=O)N(CN1C(=O)c2ccccc2C1=O)c1ccccc1 -23.4%, CCCCCC(=O)N(CN1C(=O)c2ccccc2C1=O)c1ccccc1OC -35.4%, O=C1NC(=O)C(=Cc2ccccc2OCCOc2ccccc2)C(=O)N1 -20.6%, CC(=O)N(CN1C(=O)c2ccccc2C1=O)c1ccccc1Cl -37.3% and -49.8%, CC(=O)N(CN1C(=O)c2ccc([N+](=O)[O-])cc2C1=O)c1ccc(Oc2ccccc2)cc1 -28.5%, CCOC(=O)c1ccc(N=Cc2c(O)[nH]c(=O)[nH]c2=O)cc1 49.9%, CCCCCC(=O)N(CN1C(=O)c2ccccc2C1=O)c1ccc(OCc2ccccc2)cc1 -7.17%, Cc1ccccc1-c1nc2c(=O)n(C)c(=O)nc-2n(C)n1 36.2% and 24.8%, CCOC(=O)c1ccc(N=Cc2c(O)n(Cc3ccc4c(c3)OCO4)c(=O)[nH]c2=O)cc1 -19.4%, CCCCCCC(=O)N(CN1C(=O)c2ccccc2C1=O)c1ccc(OCc2ccccc2)cc1 -7.37%, CCOC(=O)c1ccc(NC(=O)c2ccc3snnc3c2)cc1 -21.6% and -22.3%, O=c1[nH]c2c(c(O)c1-c1ccccc1)c(=O)n(-c1ccccc1)c(=O)n2-c1ccccc1 -40.4%, CC(=O)N(/N=C1\Sc2ccccc2C1=O)c1ccccc1 24.7%, CC(OC(=O)c1ccc(NC(=O)c2ccc(Br)cc2)cc1)C(=O)c1ccccc1 (configuration not stated) 0.95%, CC(=O)N(/N=C1\Sc2ccccc2C1=O)c1cccc(C)c1 20.1%, CCOC(=O)c1ccc(N=Cc2c(O)n(C)c(=O)n(C)c2=O)cc1 -54.3%, CC(=O)N(CN1C(=O)c2ccccc2C1=O)c1ccc(Oc2ccccc2)cc1 -50%, COc1ccc(N(/N=C2\Sc3ccccc3C2=O)C(C)=O)cc1 30.5%, CCOC(=O)c1ccc(N=Cc2c(O)n(C3CCCCC3)c(=O)n(C3CCCCC3)c2=O)cc1 13.1%, CCOC(=O)c1ccc(NC(=O)C2CCC(C)CC2)cc1 (configuration not stated) -28.3%
